From PubChem
Hits are enriched below; roughly 1.2% of the tested compounds scored in any of these assays.
EBV LMP1 NFkB: inhibitors of Epstein-Barr LMP1-induced NF-kappaB reporter. LMP1-induced NF-kappaB luciferase reporter cells, luminescence. inhibition, % at 12.5 µM. 350,000 compounds, 0.69% hits; in the data active = inhibition above about 41%; inconclusive = no clear call, values can overlap the other calls;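 note: 0% = neutral control wells and 100% = reference inhibitor control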
NCOA3 inh: human NCOA3 inhibition; HEK293 GAL4-SRC3 luciferase reporter, luminescence; inhibition, % at 3.6 µM; 360,000 compounds, 0.17% hits; Q9Y6Q9;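 active = inhibition above a per-campaign cutoff, the mean of all compounds plus 3 SD, cut at about 60% in these data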;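 note: 0% = DMSO-treated cells and 100% = gossypol-treated cells at 36 µM; higher means less SRC3-driven luciferase light from the GAL4 reporter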
SRC2 inh: human SRC2 (NCOA2) inhibition; AID 651957; 370,000 compounds, 0.17% hits; inhibition, % at 9 µM; HEK293 GAL4-SRC2 luciferase reporter, luminescence; Q15596;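 active = inhibition above the mean inhibition of all tested compounds plus 3 SD, set per campaign, cut at about 52% in these data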;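 note: 0% = DMSO treated cells and 100% = cells given Gossypol at 36 µM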
Target sequence (Q15596 whole entry, looked up, the tested form may be a part): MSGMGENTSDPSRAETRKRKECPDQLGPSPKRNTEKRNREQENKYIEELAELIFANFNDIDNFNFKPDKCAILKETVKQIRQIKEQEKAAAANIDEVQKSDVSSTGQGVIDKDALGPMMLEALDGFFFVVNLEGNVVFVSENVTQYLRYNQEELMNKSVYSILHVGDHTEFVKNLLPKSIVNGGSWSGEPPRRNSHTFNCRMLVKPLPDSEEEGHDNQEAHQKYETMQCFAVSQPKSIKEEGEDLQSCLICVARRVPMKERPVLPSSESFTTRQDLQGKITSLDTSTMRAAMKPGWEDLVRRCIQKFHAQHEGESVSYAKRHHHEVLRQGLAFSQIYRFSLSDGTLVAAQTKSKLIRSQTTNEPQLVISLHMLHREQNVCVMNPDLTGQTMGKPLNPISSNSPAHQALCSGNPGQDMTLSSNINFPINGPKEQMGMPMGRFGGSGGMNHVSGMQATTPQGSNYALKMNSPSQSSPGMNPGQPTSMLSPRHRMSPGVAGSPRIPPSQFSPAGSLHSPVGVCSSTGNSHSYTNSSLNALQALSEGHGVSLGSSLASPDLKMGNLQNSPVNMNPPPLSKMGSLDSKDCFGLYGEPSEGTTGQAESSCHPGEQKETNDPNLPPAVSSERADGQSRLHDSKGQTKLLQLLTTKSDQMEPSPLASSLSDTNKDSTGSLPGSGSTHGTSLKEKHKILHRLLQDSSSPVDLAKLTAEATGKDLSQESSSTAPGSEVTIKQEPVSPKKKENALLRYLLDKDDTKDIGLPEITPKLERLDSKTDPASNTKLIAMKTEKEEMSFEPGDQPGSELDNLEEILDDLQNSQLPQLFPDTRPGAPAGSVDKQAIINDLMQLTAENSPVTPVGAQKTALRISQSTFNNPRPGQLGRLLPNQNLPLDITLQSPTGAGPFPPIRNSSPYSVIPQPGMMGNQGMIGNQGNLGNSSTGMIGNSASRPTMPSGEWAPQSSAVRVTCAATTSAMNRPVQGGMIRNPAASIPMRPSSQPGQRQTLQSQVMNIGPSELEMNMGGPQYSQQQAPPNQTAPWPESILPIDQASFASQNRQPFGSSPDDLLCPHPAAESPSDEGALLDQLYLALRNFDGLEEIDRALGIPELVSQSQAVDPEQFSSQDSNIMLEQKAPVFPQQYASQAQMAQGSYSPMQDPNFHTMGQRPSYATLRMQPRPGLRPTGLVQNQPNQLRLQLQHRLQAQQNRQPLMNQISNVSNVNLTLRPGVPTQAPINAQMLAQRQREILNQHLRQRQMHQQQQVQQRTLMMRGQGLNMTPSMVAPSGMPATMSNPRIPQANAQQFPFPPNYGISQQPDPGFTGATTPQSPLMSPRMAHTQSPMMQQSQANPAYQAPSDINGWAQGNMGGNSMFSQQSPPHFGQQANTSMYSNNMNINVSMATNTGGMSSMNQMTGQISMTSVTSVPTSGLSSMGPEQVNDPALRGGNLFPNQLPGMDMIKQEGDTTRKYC
Shn3 inh set2: reduces Shn3 3'UTR luciferase signal in osteoblasts | Clone20 osteoblast Shn3 3'UTR firefly luciferase, 24 h | inhibition, % at 12.5 µM | 360,000 compounds, 0.52% hits | AID 588674;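 active = mean inhibition of at least 75% with every replicate also reaching 75%; inconclusive = mean inhibition at least 75% but some replicate below; inactive = mean inhibition below 75%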;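 note: 0% = median of neutral control wells and 100% = pilot-screen positive control compound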
SRC1 inh: inhibitors of human steroid receptor coactivator 1 (SRC1); Q15788; 360,000 compounds, 0.12% hits; inhibition, % at 3.6 µM; HEK293 GAL4-SRC1 luciferase reporter, luminescence;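 active = inhibition above the campaign mean plus 3 SD, with each screening campaign given its own cutoff, cut at about 60% in these data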;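 note: 0% = DMSO treated cells and 100% = gossypol at 36 µM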
NR5A2 inv ag: inverse agonists of human LRH-1 (NR5A2) | O00482 | 360,000 compounds, 0.13% hits | HEK293T StAR-luciferase reporter, LRH-1 transfected, 24 h | inhibition, % at 3.6 µM | AID 602396;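 active = inhibition above the mean inhibition of all tested compounds plus 3 SD, cut at about 73% in these data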;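 note: 0% = DMSO wells and 100% = reporter-only cells lacking LRH-1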
Starred values were filed as active, the others as inactive; ? = inconclusive; . = no result shown.

SMILES | EBV LMP1 NFkB | NCOA3 inh | SRC2 inh | Shn3 inh set2 | SRC1 inh | NR5A2 inv ag
CC(C)C(C(=O)NC(C)(C)C)N1C(=O)CN=C(c2ccccc2)c2ccccc21 (centres undefined) | . | . | -1 | . | . | .
COC(=O)C1=C(c2ccc3ccccc3c2)C[C@@H]2CC[C@H]1N2C(=O)NC1CC1 | 7 | -15 | 6 | 9 | 8 | 0
COc1ccc2c3c1O[C@H]1C(=O)CC[C@H]4[C@@H](C2)N(C)CC[C@]314 | 4 | 6 | 35 | 13 | 11 | -9
Brc1ccc(-[n+]2c(-c3ccccc3)cc(-c3ccccc3)cc2-c2ccccc2)cc1 | 17 | 12 | 12 | 90* | 18 | 27
C=C1[C@@H](C)C2[C@H](Cc3ccccc3)NC(=O)[C@]23[C@H](OC(C)=O)/C=C/[C@@](C)(O)C(=O)[C@@H](C)C/C=C/[C@H]3[C@@H]1O (some centres undefined) | . | . | -8 | . | . | .
CC1CCC/C=C/C2CC(O)CC2C(O)/C=C/C(=O)O1 (centres undefined) | -172 | 59 | 26 | 84 | 9 | 77*
CC(C)OC(=O)C1C(c2ccc(I)cc2)CC2CCC1N2C (centres undefined) | . | . | 21 | . | . | .
COC(=O)C1=C(c2ccc(-c3ccccc3)c(F)c2)C[C@@H]2CC[C@H]1N2C(=O)N1CCC(C)CC1 | 45* | 24 | 25 | 44 | 9 | 13
CNc1ccc2oc(C[C@H]3O[C@@]4(CC[C@H]3C)O[C@H]([C@H](C)C(=O)c3ccc[nH]3)[C@H](C)C[C@H]4C)nc2c1C(=O)O | 70* | -18 | 6 | 97* | -15 | 0
COc1ccc(C(c2nnnn2Cc2ccccc2)N2CCC(n3c(=O)[nH]c4ccccc43)CC2)cc1 (centres undefined) | . | 29 | 0 | -11 | 34 | 12
COC1CC2C=C(C)C=CC=CC(=O)NC(c3ccccc3)CC=CCCC(O)CC(=O)C2=C1O (centres undefined) | . | 78* | -42 | 98* | 41 | 99*
O=C1C(=O)c2ccccc2-c2ccccc21 | 86* | 95* | 95* | 117* | 95* | 103*
CC(=O)N(C)C1=Nc2ccc(Cl)cc2C(c2ccccc2)=[N+]([O-])C1 | 70* | -7 | 12 | 2 | -15 | 13
O=c1[nH]c2ccccc2n1C1CCN(C(CCc2ccccc2)c2nnnn2Cc2ccccc2)CC1 (centres undefined) | . | 53 | 20 | 85* | 44 | 31
C=C1C(=O)O[C@@H]2C[C@@H](C)[C@@H]3C4OC4C(=O)[C@@]3(C)[C@@H](O)[C@H]12 (some centres undefined) | 100* | -13 | 78* | 79 | -62 | 66
COc1ccc(-[n+]2c(-c3ccccc3)cc(-c3ccc(C)cc3)cc2-c2ccccc2)cc1 | -1 | 79* | 37 | 37 | 66* | 86*
O=C(O)c1ccc(-[n+]2c(-c3ccccc3)cc(-c3ccccc3)cc2-c2ccccc2)cc1 | -4 | -1 | -19 | 0 | -7 | 8
CC1Oc2cc3c(-c4c(O)cc(O)c5c(O)c6c(cc45)OC(C)C(C)C6=O)c(O)cc(O)c3c(O)c2C(=O)C1C (centres undefined) | 29 | 23 | . | 88* | -3 | -21
Cc1ccccc1C(=O)NCCN1CCC2(CC1)C(=O)NCN2c1ccccc1 | . | . | 23 | . | . | .
O=c1[nH]c2ccccc2n1C1CCN(C(c2cccs2)c2nnnn2Cc2ccccc2)CC1 (centres undefined) | . | 48 | -5 | 85* | 25 | 28
CN1C2CCC1C(C(=O)Oc1ccccc1)C(c1ccc(Cl)cc1)C2 (centres undefined) | . | . | -32 | . | . | .
CC(C)(O)/C=C/C(=O)C(C)(O)C1C(O)CC2(C)C3CC=C4C(C=C(O)C(=O)C4(C)C)C3(C)C(=O)CC12C (centres undefined) | 45* | 67* | 75* | 89* | 2 | 72
CCOC(=O)CC(NC(=O)C(Cc1ccc(N(CCCl)CCCl)cc1)NC(C)=O)C(=O)OCC (centres undefined) | 55* | -8 | -39 | 39 | -6 | 5
NC(Cc1ccc(N(CCCl)CCCl)cc1)C(=O)O (centres undefined) | . | . | 11 | . | . | .
CCN1CCN(CC(c2ccccc2)c2ccccc2)CC1 | 9 | -10 | 10 | -4 | -2 | 18
SMILES | EBV LMP1 NFkB | NCOA3 inh | SRC2 inh | Shn3 inh set2 | SRC1 inh | NR5A2 inv ag
C=C1C(=O)C(C)=C2C(=O)N3Cc4[nH]c5ccccc5c4CC3(C(=O)OC)C12 (centres undefined) | . | . | -8 | . | . | .
COc1cccc2c1O[C@H]1C(=O)CC[C@H]3CN(C)CCC231 (some centres undefined) | 1 | 7 | 10 | 89* | -4 | 14
COC(=O)C1=C(c2ccc3ccccc3c2)C[C@@H]2CC[C@H]1N2C(=O)NCC1CC1 | 7 | -3 | 16 | 89* | 9 | 6
C=CCN(CC#CCO)Cc1ccc(OC)cc1OC | . | . | 15 | . | . | .
c1ccc(CCn2nnnc2CN2CCC(n3nnc4ccccc43)CC2)cc1 | 6 | 5 | 6 | 21 | -8 | -14
O=C(NCCN1CCC2(CC1)C(=O)NCN2c1ccccc1)c1ccc2ccccc2c1 | . | . | -15 | . | . | .
CSCCC(c1nnnn1Cc1ccccc1)N1CCC2(CC1)C(=O)NCN2c1ccccc1 (centres undefined) | . | 0 | 7 | 2 | 14 | 21
CC(C)C[C@H]1N=C(c2ccccc2)c2ccccc2N(CC(=O)NC(C)(C)C)C1=O | . | . | 8 | . | . | .
COC(=O)C1=C(c2ccc(F)cc2OCc2ccccc2)C[C@@H]2CC[C@H]1N2C(=O)NC1Cc2ccccc2C1 | 1 | 7 | -6 | 87* | -48 | 9
Cc1cccc(N2C(=O)NC(=O)/C(=C\C=C\c3ccco3)C2=O)c1 | -21 | -21 | 2 | 98* | -10 | -2
C[C@H]1CCC/C=C/C2C[C@H](O)CC2[C@H](O)/C=C/C(=O)O1 (some centres undefined) | -31 | 67* | . | 94* | 21 | 89*
CCC1CN2CCc3cc(OC)c(OC)cc3C2CC1CC1NCCc2c1[nH]c1ccc(O)cc21 (centres undefined) | 83* | 95* | 69* | 92* | 96* | 98*
CC(NC(=O)OCc1ccccc1)P(=O)(Oc1ccccc1)Oc1ccccc1 (centres undefined) | . | . | 7 | . | . | .
C=C1C(=O)OC2CC(C)C3C=CC(=O)C3(C)C(O)C12 (centres undefined) | 93* | 42 | . | 97* | 36 | 81*
Fc1ccc2nc(-c3ccc(CN4CCC(n5nnc6ccccc65)CC4)cc3)c(-c3ccccc3)nc2c1 | . | . | 2 | . | . | .
O=P(OCCCl)(OCCCl)OCCCl | . | . | 11 | . | . | .
